RORg inh: ROR gamma (mouse) transcription inhibition | Drosophila S2 Gal4-RORgamma UAS-luciferase reporter, 20 h | 5.4% of 310,000 active | AID 2551 | P51450 | Potency, µM (highest dose often 53.6 µM), without a hit: top-dose activity change, negative = inhibition, most hits filed as inhibitors; also: nearly all actives have a fitted effect of over 60% in size
Target sequence (P51450 whole entry, looked up, the tested form may be a part): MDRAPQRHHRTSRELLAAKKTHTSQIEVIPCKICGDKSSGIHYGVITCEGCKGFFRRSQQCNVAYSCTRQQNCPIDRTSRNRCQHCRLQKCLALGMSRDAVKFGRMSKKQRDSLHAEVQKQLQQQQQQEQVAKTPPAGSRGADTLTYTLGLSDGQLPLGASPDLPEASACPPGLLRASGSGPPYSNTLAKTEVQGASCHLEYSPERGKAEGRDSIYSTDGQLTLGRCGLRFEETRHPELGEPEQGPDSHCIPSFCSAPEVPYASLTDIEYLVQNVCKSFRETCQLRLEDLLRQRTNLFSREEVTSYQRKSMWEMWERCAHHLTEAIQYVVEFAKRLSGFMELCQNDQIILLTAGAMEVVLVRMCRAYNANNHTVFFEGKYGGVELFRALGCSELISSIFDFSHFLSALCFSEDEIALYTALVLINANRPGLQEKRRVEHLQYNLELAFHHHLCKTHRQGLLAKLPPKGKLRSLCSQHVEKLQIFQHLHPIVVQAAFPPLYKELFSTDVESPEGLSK
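Schneider cells (Drosophila), stable Gal4 DBD–ROR gamma + UAS-luc; 1 hr cmpd preincubation; Cu2+ induction 700 uM final; 20 hr ambient; luminescence.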
TDP1 cell noCPT: qHTS for Inhibitors of human tyrosyl-DNA phosphodiesterase 1 (TDP1): qHTS in cells in absence of CPT; Potency, µM (series often up to 46.2 µM), for inactives: at the top dose activity change, negative = growth inhibition, usual class: inhibitors; 15% of 420,000 active; DT40 Tdp1-/- hTDP1 cells, no CPT, ATP luminescence, 48 h; AID 686978, 2013; also: nearly all actives have a fitted effect of over 55% in size
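A cellular qHTS used chicken DT40 cells lacking endogenous Tdp1 but carrying stably transfected human TDP1. Compounds were applied without camptothecin, and cell growth kinetics were judged by ATP-dependent luminescence after ≥48 hr.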
TDP1 inh: inhibitors of human tyrosyl-DNA phosphodiesterase TDP1. Q9NUW8. recombinant TDP1, AlphaScreen DNA substrate cleavage. Potency, µM (titrated, usually from 130 µM), without a hit: at the highest dose activity change, negative = inhibition, actives largely listed as inhibitors. 0.28% of 350,000 active. AID 485290; also: nearly all actives have a fitted effect of over 40% in size
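Tdp1 1 nM final; 15 min RT w/ cpd; substrate 15 nM, 5 min; beads 10 ug/ml, 10 min; AlphaScreen read. Neg ctrl: no enzyme.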
VP16 counter: counter-screen for ROR gamma inhibitors: Gal4-VP16 reporter; Drosophila S2 Gal4-VP16 UAS-luciferase, luminescence, 20 h; Potency, µM (highest dose often 53.6 µM), for inactives: at the highest dose activity, negative = inhibition, actives largely listed as inhibitors; 3.5% of 310,000 active; AID 2546;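 also: Gal4-VP16 expression switched on by copper sulfate through the metallothionein promoter; nearly all actives have a fitted effect of over 50% in size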
TDP1 cell CPT: DT40-hTDP1 cell growth loss with CPT; Potency, µM (highest dose often 46.2 µM), for inactives: top-dose activity change, negative = growth inhibition, actives largely listed as inhibitors; 12% of 420,000 active; AID 686979; chicken DT40 Tdp1-/-;hTDP1 cells + 20 nM CPT, ATP luminescence, 48 h; also: nearly all actives have a fitted effect of over 55% in size
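Chicken DT40 Tdp1-/- cells complemented with human TDP1, 400 cells/well, exposed to compounds plus 20 nM camptothecin for at least 48 h at 37 C; viability read as ATP content by CellTiter-Glo luminescence.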
An asterisk follows results filed as active; ? = inconclusive; · = no result given. Hits are enriched below; roughly 19% of the tested compounds scored in any of these assays. Calls follow the shape of the dose curve; as a rule, active = well fitted curve in the direction sought with a large enough effect; inconclusive = small, poorly fitted or top-dose-only effect, or another doubt; inactive = no such curve, though single readings can be large; an effect the other way counts as inactive or inconclusive. % is scaled to controls: 0 for no effect and ±100 for the full control effect; potency is read from the fitted curve at half-maximal effect.

SMILES | RORg inh | TDP1 cell noCPT | TDP1 inh | VP16 counter | TDP1 cell CPT
NC(=O)C1C(c2ccccc2)=C1c1ccccc1 | 13% | -8% | 6% | -3% | -24%
Cc1onc(-c2ccccc2)c1C(=O)Nc1sc2c(c1C(N)=O)CCC2 | 38% | ? | 4% | 1% | -25%
CCc1c(C(=O)OC)nnc2cc(C)nn12 | ? | -8% | 0% | 8% | -21%
CCC(=O)N1CCc2cc(Br)cc(S(=O)(=O)NCCc3cccc(C)c3)c21 | · | 23µM* | -7% | · | 16µM*
COc1cc(CNCCc2ccc(S(N)(=O)=O)cc2)ccc1OCc1ccc(Cl)cc1 | -42% | ? | 1% | -13% | 23µM*
Cc1ccc(NC(=O)c2cc(C)nc3ccccc23)cc1 | -2% | -13% | 4% | 10% | 6%
C#CCN1C=CC(=O)[C@@H](OC(=O)Nc2ccc(OC)cc2)[C@H]1c1ccccc1Br | · | -17% | · | · | ?
Cc1oc(-c2ccc(Cl)cc2)nc1CS(=O)CC(=O)NCc1ccccc1 (configuration not stated) | -12% | 19% | 4% | 1% | -6%
COc1cc(CN(C(=O)c2ccccc2[N+](=O)[O-])c2ccccn2)cc(OC)c1OC | · | 15µM* | 7% | · | ?
CSc1cccc(NC(=O)CN(c2cccc(C)c2)S(C)(=O)=O)c1 | 32% | ? | 5% | 4% | 18µM*
CCOC(=O)/C(C#N)=C/C=C1\C=Cc2ccccc2N1CC | -5% | 23µM* | 1% | -4% | 21µM*
Cc1ccc(SCC(=O)OCC(=O)N2CCN(C(=O)c3ccco3)CC2)c(C)c1 | · | 4% | · | · | -6%
CCN1CCN(S(=O)(=O)c2ccc(Cl)c(C(=O)N(CCc3ccccc3)Cc3ccccc3)c2)CC1 | · | 23µM* | · | · | 23µM*
O=C1N(Cc2cccc(Cl)c2)C[C@@H]2C[C@@H](c3ccc4nonc4c3)N3CCC[C@@]123 | 2% | 18µM* | -3% | 0% | ?
O=C(NCCc1ccccc1)c1ccc(-n2cnnn2)cc1 | -2% | 2% | 2% | 5% | 3%
O=C(Nc1cccc(S(=O)(=O)N2CCCCC2)c1)C1CC1 | · | 9% | -14% | · | -21%
COc1ccc(OC)c(CN2CCC(N3CCC(C(=O)NC4CC4)CC3)CC2)c1 | -18% | 15% | 2% | 3% | -21%
Cc1cc(-c2csc(NC(=O)c3ccc(=O)[nH]c3)n2)c(C)n1Cc1ccco1 | -6% | ? | 2.2µM* | -7% | -7%
O=C(COc1cccc(NC(=O)c2ccccc2)c1)c1ccccc1 | 2% | ? | 3% | -1% | 16µM*
Cc1sc2nc(CSCC(=O)Nc3ccc(OC(F)F)cc3)[nH]c(=O)c2c1C | 8% | -1% | 0% | 6% | -16%
CC1=C(C(=O)Nc2cccc(C(F)(F)F)c2)C2(CCCCC2)OC1=O | · | 16µM* | 1% | · | ?
CCOc1ccc(CCNC(=O)Cn2nc(C)c3c(C)n(-c4ccccc4)nc3c2=O)cc1 | 15% | -2% | 0% | 3% | -4%
Cc1ccc(CNC(=O)Cc2csc(Nc3nc(=S)[nH]c4ccccc34)n2)cc1 | 1.4µM* | · | 2% | 7.1µM* | ·
CCNC(=O)CC1C(=O)N(CC)C(=S)N1NC(=O)c1cccnc1 (configuration not stated) | -11% | -10% | 0% | -6% | 5%
COc1ccc(-c2noc(N3CCCC(C(=O)Nc4cc(F)ccc4F)C3)n2)cc1 (configuration not stated) | 30% | 18µM* | · | ? | ?
SMILES | RORg inh | TDP1 cell noCPT | TDP1 inh | VP16 counter | TDP1 cell CPT
CC(C)CNC(=O)C1(C)CCCN1C(=O)c1c(Cl)cccc1Cl (configuration not stated) | · | -23% | · | · | -7%
CCN1CCC2(CC1)N=C(c1ccc(F)cc1)C(=S)N2 | 13µM* | -2% | 0% | -4% | 0%
COc1ccc(Nc2ncnc3onc(-c4ccc(Cl)cc4)c23)cc1Cl | · | 16µM* | -1% | · | 18µM*
O=C(Nc1ccc(Cl)cn1)c1ccc(Br)c(S(=O)(=O)N2CCCCC2)c1 | -8% | ? | -4% | -8% | 23µM*
CCc1c(C)sc2c1CCN(Cc1ccccc1C#N)C2c1ccccc1 (configuration not stated) | · | ? | 1% | · | 9.2µM*
Cc1ccccc1CN1Cc2cccc3c2[C@H](C=CC3)CC1=O | · | 10µM* | · | · | 11µM*
COc1ccc(S(=O)(=O)N(CCO)c2ccccc2CN(C)CC=Cc2ccc(Cl)cc2)cc1 | -40% | · | 7% | 14µM* | ·
COc1ccc(C(CC(=O)c2ccccc2)S(=O)(=O)c2ccc(C)cc2)cc1 (configuration not stated) | -37% | 14µM* | 4% | ? | ?
CCOC(=O)c1sc(C)c(C(=O)NCC(C)(C)CN(C)C)c1N | -21% | -1% | 0% | 5% | -4%
Cc1cc(N2CCC(C)CC2)nc2ccc(NC(=O)Cc3c(F)cccc3Cl)cc12 | · | ? | 6% | · | ?
S=c1[nH]nc(C2CCCCC2)n1/N=C/c1ccccc1 | 8.9µM* | 3% | · | ? | -7%
COc1ccc(/C=C\c2cc(OC)c(OC)cc2CC[N+](C)(C)C)cc1OC | -3% | 2% | 3% | 7% | 11%
O=c1c(-n2cncn2)c[nH]n1-c1cccc(Cl)n1 | -1% | -14% | 7% | 8% | 4%
Fc1ccccc1NC(=S)Nc1ccc(Br)cc1 | 11µM* | 23µM* | 5% | ? | 15µM*
Cc1ccc(S(=O)(=O)NCc2ccc(N3CCN(C(=O)OC(C)(C)C)CC3)cc2)cc1 | ? | 16µM* | 3% | ? | 13µM*
COc1cc(OC)cc(C(=O)N2CCN(C(=O)COc3ccc4ccccc4c3)CC2)c1 | 4% | -17% | 6% | -16% | -11%
COC(=O)c1ccc(C23CC4(C2)[C@H](CN(CC2CCCCC2)[C@@H]4c2ccccc2)C3c2ccc(C(F)(F)F)cc2)cc1 (some centres not stated) | -4% | ? | 9% | 7% | ?
COc1ccc(-n2nc3cc(C)c(N)cc3n2)cc1Cl | -6% | -8% | · | 17% | 5%
O=C(CCCOc1ccccc1)N1CCN(S(=O)(=O)c2cccs2)CC1 | ? | -28% | -2% | -29% | -27%

Screening results from PubChem.
